According to the supplement of paper PMC10849652:
About 7,900 targets were measured; listed, in parts, are those with a hit and a random draw of the rest. About 0.6% of all pairs of compound and target were hits.

Experiments:
Test in all cases: log2 fold change, soluble protein after heating vs DMSO (PISA); higher = thermal stabilisation; K562 cells, 10 uM, 30 min; active = over 0.2 and 3.5 SD of the protein, either way, in both replicates (recomputed)
[1] = compound: CS(=O)(=O)c1ccc(-c2cnc(N)c(C(=O)Nc3ccccc3)n2)cc1
Procedure, shortened: (§1)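 Aliquots of K562 cells (2×10^6 cells/mL) treated with 10 μM compound for 30 min were heated for 3 min over 48°C-58°C. After pooling and extraction in PBS with 0.5% NP-40 at 4°C, soluble protein from a 21,000xg, 90 min spin was quantified by TMTpro 16plex LC-MS/MS with channel sums equalised. Thermal stability is expressed against control samples, from duplicates, as a log2 fold change.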

crizotinib = compound: C[C@@H](Oc1cc(-c2cnn(C3CCNCC3)c2)cnc1N)c1c(Cl)ccc(F)c1Cl [crizotinib]
Procedure, shortened: as §1

[2] = compound: C[C@@H]1COCCN1C2=NC(=NC(=C2)C3(CC3)S(=O)(=O)C)C4=C5C=CNC5=CC=C4
Procedure, shortened: as §1

[3] = compound: C[C@H](C1=CC=C(C=C1)C(=O)NC2=C3C=CNC3=NC=C2)N
Procedure, shortened: as §1

duvelisib = compound: C[C@H](Nc1ncnc2nc[nH]c12)c1cc2cccc(Cl)c2c(=O)n1-c1ccccc1 [duvelisib]
Procedure, shortened: as §1

gandotinib = compound: Cc1cc(Nc2cc(CN3CCOCC3)c3nc(C)c(Cc4ccc(Cl)cc4F)n3n2)n[nH]1 [gandotinib]
Procedure, shortened: as §1

[4] = compound: Cc1cc(SCc2sc(-c3ccc(C(F)(F)F)cc3)nc2C)ccc1OCC(=O)O
Procedure, shortened: as §1

doramapimod = compound: Cc1ccc(-n2nc(C(C)(C)C)cc2NC(=O)Nc2ccc(OCCN3CCOCC3)c3ccccc23)cc1 [doramapimod]
Procedure, shortened: as §1

ispinesib = compound: Cc1ccc(C(=O)N(CCCN)[C@@H](c2nc3cc(Cl)ccc3c(=O)n2Cc2ccccc2)C(C)C)cc1 [ispinesib]
Procedure, shortened: as §1

bafetinib = compound: Cc1ccc(NC(=O)c2ccc(CN3CC[C@H](N(C)C)C3)c(C(F)(F)F)c2)cc1Nc1nccc(-c2cncnc2)n1 [bafetinib]
Procedure, shortened: as §1

[5] = compound: Cc1cccc(CC(=O)N2CCc3c2ccc(-c2cn(C)c4ncnc(N)c24)c3F)n1
Procedure, shortened: as §1

nilotinib = compound: Cc1cn(-c2cc(NC(=O)c3ccc(C)c(Nc4nccc(-c5cccnc5)n4)c3)cc(C(F)(F)F)c2)cn1 [nilotinib]
Procedure, shortened: as §1

[6] = compound: Cc1nc(Nc2n[nH]c3c2CN(C(=O)N[C@H](CN(C)C)c2ccccc2)C3(C)C)c2sccc2n1
Procedure, shortened: as §1

dasatinib = compound: Cc1nc(Nc2ncc(C(=O)Nc3c(C)cccc3Cl)s2)cc(N2CCN(CCO)CC2)n1 [dasatinib]
Procedure, shortened: as §1

[7] = compound: Cc1ncc(-c2ccnc(Nc3ccc(S(C)(=O)=O)cc3)n2)n1C(C)C
Procedure, shortened: as §1

[8] = compound: Cn1cc(-c2ccc3c(c2)CCN3C(=O)Cc2cccc(C(F)(F)F)c2)c2c(N)ncnc21
Procedure, shortened: as §1

[9] = compound: Cn1cc(-c2ccc3nnc(C(F)(F)c4ccc5ncccc5c4)n3n2)cn1
Procedure, shortened: as §1

tipifarnib = compound: Cn1cncc1[C@@](N)(c1ccc(Cl)cc1)c1ccc2c(c1)c(-c1cccc(Cl)c1)cc(=O)n2C [tipifarnib]
Procedure, shortened: as §1

mubritinib = compound: FC(F)(F)c1ccc(/C=C/c2nc(COc3ccc(CCCCn4ccnn4)cc3)co2)cc1 [mubritinib]
Procedure, shortened: as §1

tozasertib = compound: Cc1cc(Nc2cc(N3CCN(C)CC3)nc(Sc3ccc(NC(=O)C4CC4)cc3)n2)n[nH]1 [tozasertib]
Procedure, shortened: as §1

Measured: log2 fold change

FHOD1 (UniProt Q9Y613)
Chain of UniProt Q9Y613 (Q9Y613 whole entry, looked up): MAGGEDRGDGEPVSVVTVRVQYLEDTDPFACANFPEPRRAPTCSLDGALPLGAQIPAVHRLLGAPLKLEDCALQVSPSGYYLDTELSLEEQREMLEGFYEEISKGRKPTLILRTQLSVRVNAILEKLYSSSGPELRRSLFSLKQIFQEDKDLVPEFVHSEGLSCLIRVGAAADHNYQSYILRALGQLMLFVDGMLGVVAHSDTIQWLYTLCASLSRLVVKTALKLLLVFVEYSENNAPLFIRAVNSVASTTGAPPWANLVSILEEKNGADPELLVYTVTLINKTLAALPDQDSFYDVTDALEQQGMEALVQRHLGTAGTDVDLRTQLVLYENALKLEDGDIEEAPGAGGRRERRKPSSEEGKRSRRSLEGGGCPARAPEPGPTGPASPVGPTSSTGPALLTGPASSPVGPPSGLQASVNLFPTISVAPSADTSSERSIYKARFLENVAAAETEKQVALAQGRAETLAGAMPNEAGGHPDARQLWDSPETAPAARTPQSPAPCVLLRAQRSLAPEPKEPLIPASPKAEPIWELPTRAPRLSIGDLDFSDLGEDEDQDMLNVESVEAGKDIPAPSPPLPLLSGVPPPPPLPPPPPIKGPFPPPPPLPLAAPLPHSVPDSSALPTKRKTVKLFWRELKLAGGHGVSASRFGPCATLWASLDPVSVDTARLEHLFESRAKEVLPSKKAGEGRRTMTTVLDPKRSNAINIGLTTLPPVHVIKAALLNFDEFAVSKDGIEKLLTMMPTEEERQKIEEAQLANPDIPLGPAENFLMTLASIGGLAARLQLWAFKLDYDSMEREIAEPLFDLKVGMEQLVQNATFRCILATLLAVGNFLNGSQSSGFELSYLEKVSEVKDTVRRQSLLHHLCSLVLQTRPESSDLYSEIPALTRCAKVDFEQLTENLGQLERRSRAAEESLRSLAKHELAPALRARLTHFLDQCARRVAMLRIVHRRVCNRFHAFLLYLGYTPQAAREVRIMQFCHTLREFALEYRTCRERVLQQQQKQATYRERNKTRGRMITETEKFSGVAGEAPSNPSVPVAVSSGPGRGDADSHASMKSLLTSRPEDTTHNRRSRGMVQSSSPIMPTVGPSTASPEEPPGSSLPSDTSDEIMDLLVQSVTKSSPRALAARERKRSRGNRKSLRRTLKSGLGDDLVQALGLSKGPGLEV
active: [3] 0.58
inactive: [1] 0.033 | crizotinib -0.107 | [2] -0.174 | duvelisib -0.121 | gandotinib 0.105 | [4] 0.085 | doramapimod 0.235 | ispinesib -0.193 | bafetinib -0.187 | [5] -0.005 | nilotinib -0.089 | [6] -0.109 | dasatinib 0.044 | [7] -0.043 | [8] -0.238 | [9] -0.089 | tipifarnib 0.041 | mubritinib -0.218

FKBP3 (UniProt Q00688)
Chain of UniProt Q00688 (Q00688 whole entry, looked up): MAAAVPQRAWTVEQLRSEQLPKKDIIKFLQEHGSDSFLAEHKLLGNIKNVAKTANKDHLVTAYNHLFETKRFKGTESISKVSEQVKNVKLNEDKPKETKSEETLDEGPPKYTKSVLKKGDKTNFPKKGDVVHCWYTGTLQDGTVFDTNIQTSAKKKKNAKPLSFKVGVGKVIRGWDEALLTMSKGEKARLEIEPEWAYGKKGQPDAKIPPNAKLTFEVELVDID
inactive: [1] -0.02 | crizotinib 0.017 | [2] 0.074 | [3] -0.076 | duvelisib 0.016 | gandotinib -0.024 | tozasertib 0.004 | [4] -0.006 | doramapimod 0 | ispinesib 0.019 | bafetinib 0.014 | [5] -0.03 | nilotinib 0.028 | [6] 0.041 | dasatinib -0.003 | [7] 0.029 | [8] -0.006 | [9] 0.021 | tipifarnib -0.01 | mubritinib 0.017

FBXO3 (UniProt Q9UK99)
Chain of UniProt Q9UK99 (Q9UK99 whole entry, looked up): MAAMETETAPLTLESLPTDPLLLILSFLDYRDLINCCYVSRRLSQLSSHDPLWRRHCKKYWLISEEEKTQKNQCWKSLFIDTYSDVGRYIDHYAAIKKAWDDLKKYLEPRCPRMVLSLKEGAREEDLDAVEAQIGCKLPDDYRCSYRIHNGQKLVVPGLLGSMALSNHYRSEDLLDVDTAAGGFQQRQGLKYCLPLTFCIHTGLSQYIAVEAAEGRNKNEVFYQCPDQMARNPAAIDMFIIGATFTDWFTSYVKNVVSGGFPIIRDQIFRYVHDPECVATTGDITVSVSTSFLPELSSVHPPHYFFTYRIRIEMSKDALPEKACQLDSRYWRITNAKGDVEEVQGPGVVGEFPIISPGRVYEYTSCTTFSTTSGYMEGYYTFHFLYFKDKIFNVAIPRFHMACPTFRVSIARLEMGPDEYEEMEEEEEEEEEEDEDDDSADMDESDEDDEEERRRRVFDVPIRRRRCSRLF
inactive: [1] 0.055 | crizotinib 0.005 | [2] -0.095 | [3] 0.008 | duvelisib -0.025 | gandotinib -0.112 | tozasertib -0.046 | [4] -0.025 | doramapimod -0.003 | ispinesib 0.082 | bafetinib -0.052 | [5] 0.06 | nilotinib -0.031 | [6] -0.024 | dasatinib -0.054 | [7] -0.006 | [8] 0.041 | [9] -0.035 | tipifarnib -0.007 | mubritinib 0.055

GABPA (UniProt Q06546)
inactive: [1] 0.059 | crizotinib -0.028 | [2] 0.126 | [3] 0.012 | duvelisib 0.089 | gandotinib -0.029 | tozasertib 0.025 | [4] 0.068 | doramapimod -0.018 | ispinesib -0.099 | bafetinib -0.036 | [5] 0.034 | nilotinib -0.103 | [6] -0.115 | dasatinib -0.12 | [7] -0.026 | [8] 0.048 | [9] 0.111 | tipifarnib -0.149 | mubritinib 0.019

GTF2E2 (UniProt P29084)
Chain of UniProt P29084 (P29084 whole entry, looked up): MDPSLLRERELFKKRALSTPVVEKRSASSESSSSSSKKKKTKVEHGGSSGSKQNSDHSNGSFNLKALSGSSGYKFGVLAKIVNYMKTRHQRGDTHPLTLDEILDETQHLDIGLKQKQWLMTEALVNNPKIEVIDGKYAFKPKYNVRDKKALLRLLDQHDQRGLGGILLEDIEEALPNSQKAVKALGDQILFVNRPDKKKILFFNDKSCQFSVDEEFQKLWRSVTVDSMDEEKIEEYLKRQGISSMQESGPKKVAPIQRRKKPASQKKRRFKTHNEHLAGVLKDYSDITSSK
inactive: [1] 0.037 | crizotinib 0.012 | [2] -0.029 | [3] -0.002 | duvelisib 0.051 | gandotinib -0.03 | tozasertib 0.02 | [4] 0.071 | doramapimod -0.025 | ispinesib -0.01 | bafetinib 0.031 | [5] 0.03 | nilotinib -0.082 | [6] -0.108 | dasatinib -0.241 | [7] 0.005 | [8] -0.016 | [9] 0.044 | tipifarnib 0.051 | mubritinib -0.02

GLIPR2 (UniProt Q9H4G4)
Chain of UniProt Q9H4G4 (Q9H4G4 whole entry, looked up): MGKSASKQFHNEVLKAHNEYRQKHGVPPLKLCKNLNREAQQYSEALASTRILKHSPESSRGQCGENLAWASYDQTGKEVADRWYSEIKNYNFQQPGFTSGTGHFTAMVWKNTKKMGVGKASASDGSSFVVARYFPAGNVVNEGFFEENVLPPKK
active: ispinesib -0.459
inactive: [1] 0.034 | crizotinib -0.243 | [2] -0.018 | [3] -0.064 | duvelisib 0.1 | gandotinib 0.157 | tozasertib -0.062 | [4] 0.007 | doramapimod -0.01 | bafetinib -0.101 | [5] -0.024 | dasatinib -0.059 | [8] 0.031 | [9] 0.087 | tipifarnib 0.019 | mubritinib 0.054

HMGN2 (UniProt P05204)
inactive: [1] -0.093 | crizotinib 0.051 | [2] -0.201 | [3] -0.019 | duvelisib -0.062 | gandotinib -0.212 | tozasertib -0.031 | [4] -0.058 | doramapimod -0.1 | ispinesib -0.048 | bafetinib -0.013 | [5] -0.189 | nilotinib -0.025 | [6] 0.022 | dasatinib 0.053 | [7] 0 | [8] -0.025 | [9] 0.04 | tipifarnib 0.079 | mubritinib 0.021

FOXO3 (UniProt O43524)
Chain of UniProt O43524 (O43524 whole entry, looked up): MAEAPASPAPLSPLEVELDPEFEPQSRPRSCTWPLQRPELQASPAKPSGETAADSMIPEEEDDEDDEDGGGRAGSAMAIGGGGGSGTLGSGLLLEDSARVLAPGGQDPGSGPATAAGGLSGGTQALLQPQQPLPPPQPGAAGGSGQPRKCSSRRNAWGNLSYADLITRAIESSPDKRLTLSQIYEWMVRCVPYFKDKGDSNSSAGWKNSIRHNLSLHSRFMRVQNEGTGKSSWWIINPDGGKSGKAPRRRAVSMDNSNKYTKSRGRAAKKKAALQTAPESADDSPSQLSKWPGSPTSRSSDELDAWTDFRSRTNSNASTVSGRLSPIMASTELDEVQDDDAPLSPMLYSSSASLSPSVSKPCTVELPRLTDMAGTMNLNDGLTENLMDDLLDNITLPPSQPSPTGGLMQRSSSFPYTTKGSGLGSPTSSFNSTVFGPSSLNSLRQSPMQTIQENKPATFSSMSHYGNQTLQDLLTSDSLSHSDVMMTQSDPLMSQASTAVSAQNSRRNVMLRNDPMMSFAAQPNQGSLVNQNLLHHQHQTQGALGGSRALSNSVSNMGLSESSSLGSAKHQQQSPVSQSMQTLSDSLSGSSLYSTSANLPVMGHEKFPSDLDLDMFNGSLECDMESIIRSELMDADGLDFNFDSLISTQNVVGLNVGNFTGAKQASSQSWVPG
inactive: [1] -0.028 | [2] -0.444 | [3] 0.013 | duvelisib -0.354 | gandotinib -0.061 | tozasertib -0.095 | [4] 0.16 | doramapimod 0.005 | ispinesib -0.095 | [5] 0.002 | dasatinib -0.14 | [8] 0 | [9] -0.013 | tipifarnib -0.139 | mubritinib -0.057
active: crizotinib -0.423

HMGCR isoform 3 (UniProt P04035)
Chain of UniProt P04035 (P04035 whole entry, looked up): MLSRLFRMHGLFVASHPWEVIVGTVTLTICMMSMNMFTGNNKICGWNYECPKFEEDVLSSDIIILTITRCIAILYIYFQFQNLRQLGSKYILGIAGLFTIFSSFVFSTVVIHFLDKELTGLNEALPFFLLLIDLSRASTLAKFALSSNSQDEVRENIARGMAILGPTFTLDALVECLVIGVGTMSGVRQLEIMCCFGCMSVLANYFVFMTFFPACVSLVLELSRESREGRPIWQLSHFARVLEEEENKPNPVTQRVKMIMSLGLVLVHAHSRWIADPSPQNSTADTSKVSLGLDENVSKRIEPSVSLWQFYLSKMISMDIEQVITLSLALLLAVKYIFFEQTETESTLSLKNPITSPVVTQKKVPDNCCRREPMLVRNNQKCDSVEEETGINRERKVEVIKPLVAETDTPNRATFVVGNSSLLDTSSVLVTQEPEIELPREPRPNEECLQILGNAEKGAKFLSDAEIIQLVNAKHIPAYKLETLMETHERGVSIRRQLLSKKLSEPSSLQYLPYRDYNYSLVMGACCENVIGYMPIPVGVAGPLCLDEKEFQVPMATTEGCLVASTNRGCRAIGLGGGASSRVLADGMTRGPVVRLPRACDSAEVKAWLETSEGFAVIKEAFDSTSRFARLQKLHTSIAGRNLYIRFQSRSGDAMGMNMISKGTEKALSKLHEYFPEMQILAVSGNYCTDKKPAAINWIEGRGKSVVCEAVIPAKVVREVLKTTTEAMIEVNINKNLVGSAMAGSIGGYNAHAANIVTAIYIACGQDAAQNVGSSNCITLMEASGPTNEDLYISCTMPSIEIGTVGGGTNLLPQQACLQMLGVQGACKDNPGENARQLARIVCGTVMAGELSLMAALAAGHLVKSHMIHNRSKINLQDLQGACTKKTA
inactive: [1] -0.259 | crizotinib 0.071 | [2] -0.234 | [3] -0.004 | duvelisib 0.003 | gandotinib 0.092 | tozasertib -0.088 | [4] -0.065 | doramapimod 0.025 | ispinesib 0.111 | bafetinib 0.008 | [5] 0.016 | nilotinib -0.241 | [6] 0.015 | dasatinib -0.027 | [7] -0.087 | [8] -0.023 | [9] -0.062 | tipifarnib -0.021 | mubritinib 0.1

GDE1 (UniProt Q9NZC3)
inactive: [1] 0.033 | crizotinib 0.063 | [2] 0.077 | [3] -0.087 | duvelisib -0.014 | tozasertib 0.077 | [4] -0.067 | doramapimod 0.074 | ispinesib 0.051 | bafetinib 0.081 | nilotinib 0.03 | [6] 0.054 | dasatinib 0.028 | [7] -0.032 | [8] 0.106 | [9] -0.029 | tipifarnib -0.001 | mubritinib 0.01

GAB2 (UniProt Q9UQC2)
active: crizotinib -0.899 | duvelisib -0.836
inactive: [1] -0.084 | [2] -0.361 | [3] 0.033 | gandotinib -0.071 | tozasertib -0.34 | [4] 0.181 | doramapimod 0.118 | ispinesib -0.511 | [5] 0 | dasatinib -0.599 | [8] 0.002 | [9] 0 | tipifarnib 0.175 | mubritinib 0.075

HMG20A (UniProt Q9NP66)
inactive: [1] -0.042 | crizotinib 0.07 | [2] -0.018 | [3] -0.199 | duvelisib 0 | gandotinib 0.104 | tozasertib -0.035 | [4] -0.087 | doramapimod 0.071 | ispinesib 0.352 | bafetinib -0.012 | [5] -0.05 | nilotinib -0.046 | [6] -0.02 | dasatinib 0.052 | [7] -0.012 | [8] -0.05 | [9] -0.224 | tipifarnib 0.064 | mubritinib -0.021

HDAC7 isoform 5 (UniProt Q8WUI4)
inactive: [1] -0.027 | crizotinib -0.013 | [2] 0.016 | duvelisib 0.008 | gandotinib 0.011 | tozasertib -0.03 | [4] 0.028 | doramapimod -0.018 | ispinesib 0.185 | bafetinib -0.023 | [5] 0.033 | nilotinib 0.024 | dasatinib -0.134 | [7] -0.161 | [8] 0.026 | [9] -0.021 | tipifarnib 0.093 | mubritinib -0.006
active: [3] -0.281 | [6] -0.378

FEN1 (UniProt P39748)
active: crizotinib -0.488
inactive: [1] 0.018 | [2] 0.367 | [3] -0.018 | duvelisib 0.07 | gandotinib -0.162 | tozasertib -0.024 | [4] 0.177 | doramapimod -0.065 | ispinesib -0.126 | bafetinib 0.02 | [5] 0.23 | nilotinib -0.149 | [6] 0.053 | [7] -0.05 | [8] 0.16 | [9] 0.164 | tipifarnib -0.274 | mubritinib 0.314

GTPBP6 (UniProt O43824)
Chain of UniProt O43824 (O43824 whole entry, looked up): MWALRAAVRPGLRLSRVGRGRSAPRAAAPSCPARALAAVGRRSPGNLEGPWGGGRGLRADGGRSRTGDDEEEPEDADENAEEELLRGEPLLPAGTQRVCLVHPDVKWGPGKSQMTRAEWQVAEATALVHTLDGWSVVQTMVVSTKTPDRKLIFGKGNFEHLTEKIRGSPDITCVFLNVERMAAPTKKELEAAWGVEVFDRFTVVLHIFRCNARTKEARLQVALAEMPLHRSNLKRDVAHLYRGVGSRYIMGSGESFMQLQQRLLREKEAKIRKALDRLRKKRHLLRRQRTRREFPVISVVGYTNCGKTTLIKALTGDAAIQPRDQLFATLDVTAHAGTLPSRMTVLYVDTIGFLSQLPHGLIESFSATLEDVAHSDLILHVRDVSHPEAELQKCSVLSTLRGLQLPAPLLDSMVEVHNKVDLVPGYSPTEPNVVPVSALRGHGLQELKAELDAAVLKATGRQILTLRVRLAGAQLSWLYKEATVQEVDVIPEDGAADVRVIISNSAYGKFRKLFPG
active: bafetinib -0.706
inactive: [1] -0.002 | crizotinib 0.012 | [2] 0.197 | [3] -0.066 | duvelisib -0.002 | gandotinib 0.003 | tozasertib 0.087 | [4] -0.006 | doramapimod 0.06 | ispinesib 0.076 | [5] -0.072 | nilotinib 0.13 | [6] 0.069 | dasatinib 0.028 | [7] -0.042 | [8] 0.057 | [9] 0.042 | mubritinib 0.058

FIBP (UniProt O43427)
inactive: [1] 0.022 | crizotinib -0.043 | [2] 0.257 | [3] 0.118 | duvelisib 0.041 | gandotinib -0.094 | tozasertib -0.144 | [4] 0.02 | doramapimod -0.048 | ispinesib -0.052 | bafetinib -0.096 | [5] -0.093 | dasatinib -0.201 | [8] 0.118 | [9] -0.06 | tipifarnib -0.029 | mubritinib 0.134

GSK3B isoform 2 (UniProt P49841)
Chain of UniProt P49841 (P49841 whole entry, looked up): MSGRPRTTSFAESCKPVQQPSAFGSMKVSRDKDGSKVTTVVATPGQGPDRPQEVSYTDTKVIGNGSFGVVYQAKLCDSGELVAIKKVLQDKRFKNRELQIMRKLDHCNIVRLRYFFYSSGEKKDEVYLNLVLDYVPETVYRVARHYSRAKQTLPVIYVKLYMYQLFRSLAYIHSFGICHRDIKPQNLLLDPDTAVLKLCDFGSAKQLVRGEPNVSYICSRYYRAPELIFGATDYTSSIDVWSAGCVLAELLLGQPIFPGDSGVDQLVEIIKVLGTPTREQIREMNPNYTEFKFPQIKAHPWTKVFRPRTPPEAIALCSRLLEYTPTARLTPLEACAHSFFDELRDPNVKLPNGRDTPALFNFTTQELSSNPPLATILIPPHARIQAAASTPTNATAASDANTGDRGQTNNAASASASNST
inactive: [1] 0.09 | crizotinib -0.053 | [2] -0.032 | [3] -0.143 | duvelisib -0.015 | gandotinib -0.108 | tozasertib -0.043 | [4] 0.015 | doramapimod -0.013 | ispinesib 0.059 | bafetinib -0.003 | [5] 0.055 | nilotinib -0.04 | [6] 0.094 | dasatinib -0.115 | [7] 0.124 | [8] 0.055 | [9] -0.013 | tipifarnib -0.024 | mubritinib -0.008
